Values without a mark were called inactive. How the calls were made is not given here.
Biological target: Pantothenate synthetase (Mycobacterium tuberculosis (strain ATCC 25618 / H37Rv)) (UniProt P9WIL5)
Test: Recombinant Mtb pantothenate synthetase (PanC) inhibitors, coupled enzyme, confirmatory (AID 375);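 further: 0% = full reaction with vehicle and 100% = no enzyme background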
Settings: coupled enzyme assay; at 10 µM, active compounds read high

Sequence of Pantothenate synthetase (Mycobacterium tuberculosis (strain ATCC 25618 / H37Rv)) (P9WIL5 whole entry, looked up): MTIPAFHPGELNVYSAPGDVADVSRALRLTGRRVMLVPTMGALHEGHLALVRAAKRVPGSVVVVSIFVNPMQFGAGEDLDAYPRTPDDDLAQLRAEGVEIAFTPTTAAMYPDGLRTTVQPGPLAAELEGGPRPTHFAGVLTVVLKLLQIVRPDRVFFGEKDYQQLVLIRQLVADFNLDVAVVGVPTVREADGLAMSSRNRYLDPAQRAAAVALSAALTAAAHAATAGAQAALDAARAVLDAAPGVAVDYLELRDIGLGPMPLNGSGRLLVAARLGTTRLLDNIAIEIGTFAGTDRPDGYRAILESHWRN

SMILES: CC1CCN(c2nc3c(c(=O)[nH]c(=O)n3C)n2CCSc2ncccn2)CC1
- inhibition: 0%

SMILES: CCOC(=O)Cn1nc(-c2ccc(Cl)cc2)cc1N
- inhibition: 0%

SMILES: COc1cccc(/C=N/n2c(C)nc3ccccc32)c1OC
- inhibition: 0%

SMILES: CCN1CCN(c2nc3c(c(=O)[nH]c(=O)n3C)n2CCSc2nc3ccccc3s2)CC1
- inhibition: 3%

SMILES: CCOC(=O)c1c(NC(=O)c2cccs2)sc2c1CCN(C(=O)OCC)C2
- inhibition: 0%

SMILES: COc1cc(C(=O)OCc2cc3ccccc3[nH]c2=O)cc(OC)c1OC
- inhibition: 4%

SMILES: C/C(=N\O)C(=O)NCc1ccccn1
- inhibition: 4%

SMILES: COc1ccc(-n2nc(C(=O)Nc3ccc4c(c3)OCO4)c3c4ccccc4n(C)c3c2=O)cc1
- inhibition: 2%

SMILES: CC1(C)OC(=O)N(c2cccnc2)C1(C)O (configuration not stated)
- inhibition: 3%

SMILES: COc1ccccc1CC(=O)NCC1CCCO1 (configuration not stated)
- inhibition: 0%

SMILES: Cc1ccc(S(=O)(=O)N2CCC(C(=O)N3CCC[C@H]3C(=O)NCc3ccccc3)CC2)cc1
- inhibition: 0%

SMILES: O=C(NCN1CCCCC1)c1cnccn1
- inhibition: 0%

SMILES: CCCCCn1c(CN2CCN(C)CC2)nc2c1c(=O)n(C)c(=O)n2C
- inhibition: 0%

SMILES: CN(C)S(=O)(=O)c1ccc(/C(O)=C2/C(=O)C(=O)N(CCN3CCCCC3)C2c2cccnc2)cc1 (configuration not stated)
- inhibition: 0%

SMILES: CC1CCCN(S(=O)(=O)c2ccc(C(=O)Nc3nnc(-c4ccccc4Cl)o3)cc2)C1 (configuration not stated)
- inhibition: 0%

SMILES: CCCOC(=O)c1[nH]c2c(c1C)C(=O)CC(c1cc(OC)c(OC)c(OC)c1)C2 (configuration not stated)
- inhibition: 0%

SMILES: O=c1[nH]c2ccccc2n1CCCN1CCN(C(c2ccccc2)c2ccccc2)CC1
- inhibition: 1%

SMILES: CCCCOc1cc(C(=O)NCCN(CC)CC)c2ccccc2n1
- inhibition: 0%

SMILES: CC1Oc2ccccc2N(Cc2ccccc2Cl)C1=O (configuration not stated)
- inhibition: 9%

SMILES: Cc1cc2ncn(C(=O)N3CCOCC3)c2cc1C
- inhibition: 0%

SMILES: O=C(c1cccnc1NCc1ccccc1)N1CCOCC1
- inhibition: 0%

SMILES: CC(C)(C)C(=O)Cn1c(=N)n(Cc2ccccc2)c2ccccc21
- inhibition: 8%

SMILES: Cn1cccc1Cc1nnc(SCC(N)=O)n1-c1ccc(F)cc1
- inhibition: 0%

SMILES: Nc1nnc(-c2ccccc2)c(-c2ccccc2)n1
- inhibition: 0%

SMILES: COC(=O)CCN(C(=O)c1ccc2c(c1)OCO2)c1ccccn1
- inhibition: 0%

SMILES: CCC(=O)N1CCc2cc(S(=O)(=O)CCC(=O)Nc3nc(C)cs3)ccc21
- inhibition: 5%

SMILES: CCOC(=O)N1CCN(c2cc3[nH]c(=S)[nH]c3cc2F)CC1
- inhibition: 2%

SMILES: CCOC(=O)C(NC(=O)CC)(Nc1ccc(S(=O)(=O)Nc2onc(C)c2C)cc1)C(F)(F)F (configuration not stated)
- inhibition: 0%

SMILES: CCc1nnc(NC(=O)CSc2nnc(-c3cc4ccccc4cc3O)n2CC)s1
- inhibition: 6%

SMILES: Cc1ccc(C(C(=O)NC2CCCCC2)N2CCOCC2)cc1 (configuration not stated)
- inhibition: 0%

SMILES: Cc1cccc(Cc2c(C)nc3nc(SCC(=O)NCc4ccco4)nn3c2C)c1
- inhibition: 2%

SMILES: COc1ccc2c(c1)c1c(n2C(C)=O)C(OC(C)=O)=NCC1
- inhibition: 0%

SMILES: COc1ccc(C2C(C(C)=O)=C(O)C(=O)N2C)c(OC)c1 (configuration not stated)
- inhibition: 0%

SMILES: COC(=O)C1=C(C)Nc2nnnn2C1c1ccc(Cl)cc1Cl (configuration not stated)
- inhibition: 0%

SMILES: Cc1cc(=O)oc2c(CN3CCN(C)CC3)c(O)c(Cl)cc12
- inhibition: 7%

SMILES: COc1cccc2cc(C(=O)N3CCc4ccccc43)c(=O)oc12
- inhibition: 1%

SMILES: CN(C)CCSc1nnc2sc3ccccc3n12
- inhibition: 8%

SMILES: CCOc1ccc(NC(=O)CN(C)S(=O)(=O)c2cccs2)cc1
- inhibition: 13%

SMILES: CCC1CCCCN1C(=O)CSc1nnc(-c2ccco2)o1 (configuration not stated)
- inhibition: 1%

SMILES: Cc1cc(OCC(=O)NCCO)cc(C)c1Cl
- inhibition: 3%

SMILES: Cc1ccc2c(c1C)NC(C(=O)O)C1CC=CC21 (configuration not stated)
- inhibition: 0%

SMILES: COC(=O)c1cn(C(=O)OC)c2ccccc12
- inhibition: 7%

SMILES: CC(C)Sc1nc(N2CCCC2)c2c(c1C#N)CC(C)(C)OC2
- inhibition: 0%

SMILES: N#CC1=C(N)SC(N)=C(C#N)C1c1ccc(C(F)(F)F)cc1
- inhibition: 0%

SMILES: CCOc1ccc(CNC(=O)C2CCCN(S(C)(=O)=O)C2)cc1OC (configuration not stated)
- inhibition: 0%

SMILES: COc1ccc(NC(=O)CS(=O)CC(=O)Nc2cc(Cl)ccc2OC)cc1 (configuration not stated)
- inhibition: 3%

SMILES: O=C(NCc1cccs1)C1CC(=O)N(C2CCCC2)C1 (configuration not stated)
- inhibition: 2%
